{"source": "PubChem BioAssay (Tox21)", "note": "Inconclusive results are not listed. Where a structure was tested more than once in an assay, its records may differ in their call. Calls of active or inactive are those of the source. Calls come from the whole dose curve. % is set by controls: 0 for no effect and ±100 for the full control effect; potency is the fitted concentration of half-maximal effect.", "data": [{"target": "Acetylcholinesterase (Homo sapiens) (UniProt P22303)", "sequence (P22303 whole entry, looked up)": "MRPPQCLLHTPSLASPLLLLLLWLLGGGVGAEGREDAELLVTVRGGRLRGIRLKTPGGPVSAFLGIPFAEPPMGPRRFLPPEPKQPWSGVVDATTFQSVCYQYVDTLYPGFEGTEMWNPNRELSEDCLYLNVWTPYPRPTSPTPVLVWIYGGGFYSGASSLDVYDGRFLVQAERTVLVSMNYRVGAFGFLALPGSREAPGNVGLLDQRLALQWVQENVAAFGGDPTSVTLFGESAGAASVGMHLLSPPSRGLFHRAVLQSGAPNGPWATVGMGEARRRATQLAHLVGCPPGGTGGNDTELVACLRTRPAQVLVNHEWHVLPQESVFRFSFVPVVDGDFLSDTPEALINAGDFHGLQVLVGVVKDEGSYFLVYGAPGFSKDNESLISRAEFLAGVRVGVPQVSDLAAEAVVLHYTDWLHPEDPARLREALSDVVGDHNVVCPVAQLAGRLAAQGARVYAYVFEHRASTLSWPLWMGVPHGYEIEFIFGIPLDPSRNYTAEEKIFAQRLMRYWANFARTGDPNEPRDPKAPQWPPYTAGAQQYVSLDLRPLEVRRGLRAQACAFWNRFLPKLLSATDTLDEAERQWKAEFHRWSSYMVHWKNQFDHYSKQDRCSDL", "assay": "Acetylcholinesterase (AChE) small molecule antagonists: colormetric cell-based qHTS assay (AID 1347395); note: nearly all actives have a fitted effect of over 30% in size", "conditions": "SH-SY5Y cells AChE activity, colorimetric (Ellman); series mostly up to 115 µM; activity, negative = inhibition: at the top concentration", "in_short": "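Homogeneous whole-cell format. SH-SY5Y cells seeded overnight, dosed with compound (30 min, 37 C, 5% CO2), then given DTNB/acetylthiocholine cocktail for 90 min at 37 C; colorimetric signal.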", "values": [{"smiles": "c1ccc2cnccc2c1", "activity, negative = inhibition": "-3.13% (inactive)"}, {"smiles": "CN(C)c1ccc(C(=N)c2ccc(N(C)C)cc2)cc1", "Potency": "7.01 µM (active) and inactive"}, {"smiles": "Nc1nc2c(ncn2COCCO)c(=O)[nH]1", "activity, negative = inhibition": "-0.0347% [at 52.9 µM] (inactive)"}, {"smiles": "CCCCCCC(O)CCCCCCCCCCC(=O)O", "note": "(stereo not drawn)", "Potency": "inactive"}, {"smiles": "COc1cc(/C=C/C(=O)O[C@H]2CC[C@]34C[C@]35CC[C@]3(C)[C@@H]([C@H](C)CCC=C(C)C)CC[C@@]3(C)[C@@H]5CC[C@H]4C2(C)C)ccc1O", "activity, negative = inhibition": "-1.51% [at 52.9 µM] (inactive)"}, {"smiles": "Cc1ccc2oc(CN(Cc3ccccc3)C(=O)Nc3c(F)cc(F)cc3F)c(-c3ccc(Cl)cc3)c2c1", "activity, negative = inhibition": "-1.31% (inactive)"}, {"smiles": "CC(C)(C)c1ccc(O)c(O)c1", "Potency": "inactive"}, {"smiles": "CCOC(=O)NCCC[Si](OCC)(OCC)OCC", "activity, negative = inhibition": "-4.36% (inactive)"}, {"smiles": "CC(C)[N+](C)(CCOC(=O)C1c2ccccc2Oc2ccccc21)C(C)C", "activity, negative = inhibition": "-2.19% [at 52.9 µM] (inactive)"}, {"smiles": "C=Cc1ccncc1", "activity, negative = inhibition": "-0.436% (inactive)"}, {"smiles": "O=C=NCCCCCCN=C=O", "Potency": "inactive"}, {"smiles": "CC(O)c1ccccc1", "note": "(stereo not drawn)", "activity, negative = inhibition": "-0.614% (inactive)"}, {"smiles": "O=C(NO)C1(NS(=O)(=O)c2ccc(Oc3ccc(F)cc3)cc2)CCOCC1", "activity, negative = inhibition": "0.467% (inactive)"}, {"smiles": "CCCCC[Si](OCC)(OCC)OCC", "activity, negative = inhibition": "-3.41% (inactive)"}, {"smiles": "O=C1CCCC1", "Potency": "inactive"}, {"smiles": "NC(=O)c1cccc([N+](=O)[O-])c1", "activity, negative = inhibition": "-5.14% (inactive)"}, {"smiles": "CCc1cccc2c3c([nH]c12)C(CC)(CC(=O)O)OCC3", "note": "(stereo not drawn)", "activity, negative = inhibition": "4.8% [at 52.9 µM] (inactive)"}, {"smiles": "OC[C@@H](O)[C@@H](O)[C@H](O)[C@@H](O)CO", "Potency": "inactive"}, {"smiles": "CC#N", "activity, negative = inhibition": "-0.182% (inactive)"}, {"smiles": "O=C(OCCCCCCOC(=O)c1ccccc1)c1ccccc1", "activity, negative = inhibition": "3.83% (inactive)"}, {"smiles": "O=C(O)CSCC(=O)NC1CCSC1=O", "note": "(stereo not drawn)", "activity, negative = inhibition": "1.82% [at 52.9 µM] (inactive)"}, {"smiles": "CCC(=O)C1CC(C(C)C)CC=C1C", "note": "(stereo not drawn)", "activity, negative = inhibition": "0.112% (inactive)"}, {"smiles": "CC(C)NC(=O)c1ccccc1N", "activity, negative = inhibition": "-1.36% (inactive)"}]}]}
